Avidin bead fluor: avidin bead compound fluorescence profile; Avidin beads, compound fluorescence 488/530 nm, flow cytometry; stronger effect = higher value; fluorescence (KMESF) at 10 µM; 0.38% of 220,000 active; AID 1775; in the data active = fluorescence above about 47
RGS16-Gao HTS: RGS16-Galphao interaction regulator (human) | bead-based flow cytometry RGS16-Galphao binding, fluorescence; actives lie on both sides | binding response (% of control), % at 10 µM | 0.38% of 220,000 active;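 note: Galphao activated by GDP with aluminum fluoride before binding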
Target sequence (O15492 whole entry, looked up): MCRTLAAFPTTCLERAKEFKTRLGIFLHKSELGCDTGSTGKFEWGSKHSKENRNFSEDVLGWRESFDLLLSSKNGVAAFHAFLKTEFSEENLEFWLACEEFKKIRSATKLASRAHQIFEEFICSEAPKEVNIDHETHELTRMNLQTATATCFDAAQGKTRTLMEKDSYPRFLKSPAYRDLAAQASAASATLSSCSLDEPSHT
Target sequence (P09471 whole entry, looked up): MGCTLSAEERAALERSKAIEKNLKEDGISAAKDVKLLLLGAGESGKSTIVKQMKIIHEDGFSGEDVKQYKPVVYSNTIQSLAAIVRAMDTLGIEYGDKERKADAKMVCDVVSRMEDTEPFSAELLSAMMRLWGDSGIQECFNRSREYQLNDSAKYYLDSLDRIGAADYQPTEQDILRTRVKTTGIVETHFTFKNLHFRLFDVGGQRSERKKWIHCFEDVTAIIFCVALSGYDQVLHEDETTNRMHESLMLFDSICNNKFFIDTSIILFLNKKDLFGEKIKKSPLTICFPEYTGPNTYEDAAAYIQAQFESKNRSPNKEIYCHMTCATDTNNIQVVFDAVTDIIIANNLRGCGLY
RGS4-Gao reg: modulates binding of RGS4 to human Galphao. AID 1415. binding response (% of control), % at 10 µM. 0.33% of 220,000 active. Multiplexed bead flow cytometry; actives lie on both sides. P09471; in the data active = binding response below about 49% or above about 150%; inactive = in between;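 note: fluorescent Galphao activated with aluminum fluoride binding bead-coupled RGS4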
Target sequence (P09471 whole entry, looked up): as above
GSH bead fluor: GSH bead compound fluorescence profile | GSH beads flow cytometry, compound fluorescence 488/530 nm; stronger effect = higher value | AID 1776 | fluorescence (KMESF) at 10 µM | 0.25% of 190,000 active; in the data active = fluorescence above about 89;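 note: glutathione beads carrying GST-tagged Bcl family fusion proteins plus one bare bead set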
RGS7-Gao: human RGS7-Galphao interaction regulation; AID 1439; P09471; Multiplexed bead flow cytometry, RGS7-Galphao binding; actives lie on both sides; binding response (% of control), % at 10 µM; 0.35% of 220,000 active; in the data active = binding response below about 49% or above about 150%; inconclusive = no clear call, values can overlap the other calls; inactive = in between;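 note: fluorescent Galphao held in activated GDP-AlF4 state binding bead-coupled RGS7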
RGS8-Gao: human RGS8-Galphao interaction regulation. P09471. multiplexed bead flow cytometry, RGS8-Galphao binding; actives lie on both sides. response (percent of control binding), % at 10 µM. 0.34% of 220,000 active; in the data active = response below about 60% or above about 140%; inactive = in between;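 note: Galphao activated as the GDP aluminium fluoride complex binding bead-coupled RGS8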
RGS-Gao: RGS4-Galphao interaction regulator (human). multiplexed bead flow cytometry, RGS–Galpha-o binding. shares compounds with RGS16-Gao HTS. AID 1504. RGS4–Galpha-o binding response, % at 10 µM. 99% of 1,600 active;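 note: fluorescently labeled Galpha-o bound to GDP with aluminium fluoride binding biotinylated RGS beads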
Biotin-avidin: interferes with biotinylated probe binding to avidin beads; inhibition, % at 10 µM; AID 1783; shares compounds with RGS16-Gao HTS; 1,700 tested, under 10 active; streptavidin beads, fluorescein-biotin binding, flow cytometry;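 active = inhibition above 50%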;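 note: median green fluorescence of gated singlet beads compared with DMSO control wells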
RGS8-Gao confirm: RGS8-Galphao interaction regulation, single point confirmation. shares compounds with RGS16-Gao HTS. bead-based flow cytometry RGS8-Galphao binding, fluorescence; actives lie on both sides. binding response (% of control), % at 10 µM. 3% of 1,700 active. AID 1836; in the data active = binding response below about 72% or above about 130%; inactive = in between;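 note: Galphao activated as GDP AlF4 complex before binding bead RGS8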
RGS7-Gao confirm: RGS7-Galphao interaction regulation, single point confirmation; 7.8% of 1,700 active; shares compounds with RGS16-Gao HTS; AID 1837; bead-based flow cytometry RGS7-Galphao binding; actives lie on both sides; response (percent of control binding), % at 10 µM; in the data active = response below about 75% or above about 130%; inactive = in between;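 note: fluorescent Galphao activated with GDP and aluminum fluoride binding bead-coupled RGS7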
RGS16-Gao single: RGS16-Galphao interaction regulation, single point confirmation | shares compounds with RGS16-Gao HTS | bead-based flow cytometry, RGS16-Galphao binding; actives lie on both sides | response (% of control binding), % at 10 µM | 4% of 1,700 active | AID 1838; in the data active = response below about 74% or above about 130%; inactive = in between;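 note: Galphao activated as the GDP aluminium fluoride complex binding bead-coupled RGS16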
RGS4-Gao confirm: confirmation of regulators of human RGS4-Galphao interaction; shares compounds with RGS16-Gao HTS; AID 1840; binding response (% of control), % at 10 µM; 4% of 1,700 active; RGS4-Galphao binding, multiplexed bead flow cytometry; actives lie on both sides; in the data active = binding response below about 74% or above about 130%; inactive = in between
RGS19-Gao single: confirmation of regulators of human RGS19-Galphao interaction | shares compounds with RGS16-Gao HTS | bead-based flow cytometry RGS19-Galphao binding; actives lie on both sides | response (percent of control binding), % at 10 µM | 5% of 1,700 active; in the data active = response below about 50% or above about 160%; inactive = in between
Each line names hits and unclear results; the compound was inactive in the other large screens (follow-up assays come after a bar, where shown); [ ] = dose if it differs, or a comment. Hits are enriched below; roughly 1.2% of the tested compounds scored in any of these assays. Unless noted, the rule behind the calls is not given here.

Cc1ccc(-c2nc(-c3ccccc3)no2)cc1	none
Clc1ccc(C2=CSC3=NCCN23)cc1Cl	RGS16-Gao HTS -14, RGS4-Gao reg -19, RGS7-Gao -0.4, RGS8-Gao 18 | Biotin-avidin inactive | RGS8-Gao confirm inactive | RGS7-Gao confirm inactive | RGS16-Gao single inactive | RGS4-Gao confirm inactive | RGS19-Gao single inactive
Cc1ccc(CSc2nnc(-c3ccncc3)n2N)cc1	RGS7-Gao inconclusive (no result: GSH bead fluor)
COCCNC(=O)c1ccc(C(=O)NCCOC)s1	RGS4-Gao reg 233[activator] (no result: Avidin bead fluor, RGS16-Gao HTS, RGS7-Gao, RGS8-Gao) | Biotin-avidin inactive | RGS8-Gao confirm inactive | RGS7-Gao confirm inactive | RGS16-Gao single inactive | RGS4-Gao confirm inactive | RGS19-Gao single inactive
CCOc1cc(CNn2cnnc2SCC(=O)NC(C)(C)C)ccc1OCC(=O)NC(C)(C)C	none
O=C(COc1ccccc1)NC(=S)Nc1ccc(Br)cn1	RGS7-Gao inconclusive (no result: GSH bead fluor)
Cn1nc([N+](=O)[O-])nc1Sc1nnnn1-c1ccc(C(=O)O)cc1	none
COc1ccc2cc(S(=O)(=O)N3CCOCC3)ccc2c1	none
CCN(C(=O)COC(=O)c1cc(=O)[nH]c2ccccc12)C1CCS(=O)(=O)C1 (configuration not stated)	RGS7-Gao inconclusive (no result: GSH bead fluor)
Cc1cccc(OCC(=O)N2CCCc3ccccc32)c1	none
COc1ccc2c(=O)c3c(=O)n(Cc4ccco4)c(-c4ccc(C)cc4)nc3oc2c1	none
CCN1c2ccc(S(=O)(=O)N3CCOCC3)cc2N(Cc2ccc(OC)cc2)C1C (configuration not stated)	RGS4-Gao reg 48, RGS7-Gao 50, RGS8-Gao 59 | Biotin-avidin inactive | RGS8-Gao confirm inactive | RGS7-Gao confirm inactive | RGS16-Gao single inactive | RGS4-Gao confirm inactive | RGS19-Gao single inactive
CCOC(=O)/C(C#N)=C(\O)c1ccc(NC(=O)c2ccc([N+](=O)[O-])cc2)cc1	Avidin bead fluor 59, RGS7-Gao inconclusive (no result: GSH bead fluor)
CC1CC(OCC(O)C[N+]2(C)CCOCC2)CC(C)(C)C1 (configuration not stated)	RGS16-Gao HTS 17, RGS4-Gao reg 22, RGS7-Gao 21, RGS8-Gao 30 | Biotin-avidin inactive | RGS8-Gao confirm inactive | RGS7-Gao confirm inactive | RGS16-Gao single inactive | RGS4-Gao confirm inactive | RGS19-Gao single inactive
CC(C)N1CCN(Cc2ccc(C#CC(C)(C)O)s2)CC1CCO (configuration not stated)	none
Cc1ccc2nc(C)c3c(c2c1)COC3	RGS4-Gao reg -73, RGS7-Gao -40, RGS8-Gao 17 | Biotin-avidin inactive | RGS8-Gao confirm inactive | RGS7-Gao confirm inactive | RGS16-Gao single inactive | RGS4-Gao confirm inactive | RGS19-Gao single inactive
Cn1c(COc2ccccc2)nnc1SCC(=O)Nc1ccc2c(c1)OCO2	RGS16-Gao HTS -20.9 | RGS-Gao 83.3 | Biotin-avidin inactive | RGS8-Gao confirm inactive | RGS7-Gao confirm inactive | RGS16-Gao single inactive | RGS4-Gao confirm inactive | RGS19-Gao single inactive
CC(=O)Nc1ccccc1-c1nc2ccc(C(=O)N3CCN(c4cc(C)ccc4C)CC3)cc2[nH]c1=O	Avidin bead fluor 78, RGS7-Gao 168[activator] | RGS-Gao 111 | Biotin-avidin inactive | RGS8-Gao confirm inactive | RGS7-Gao confirm 74 | RGS16-Gao single inactive | RGS4-Gao confirm inactive | RGS19-Gao single inactive
N#C/C(=C\c1sc(N2CCOCC2)nc1-c1ccccc1)C(=O)Nc1cccc2ccccc12	Avidin bead fluor 312, RGS7-Gao 417.3[activator] | RGS-Gao 140.9
CN(c1ccccc1)S(=O)(=O)c1cccc(NC(=O)CN2CCCc3ccccc32)c1	RGS16-Gao HTS 177.9[activator], RGS7-Gao inconclusive (no result: GSH bead fluor) | RGS-Gao 141.1 | Biotin-avidin inactive | RGS8-Gao confirm inactive | RGS7-Gao confirm 130.9[activator] | RGS16-Gao single inactive | RGS4-Gao confirm inactive | RGS19-Gao single inactive
CCOP(=O)(Nc1ccc2oc(=O)c3ccccc3c2c1)OCC	RGS7-Gao inconclusive (no result: GSH bead fluor)
N#Cc1c(-c2ccccc2)nc(SCC(=O)N(c2ccccc2)c2ccccc2)[nH]c1=O	RGS8-Gao 50 | RGS-Gao 77 | Biotin-avidin inactive | RGS8-Gao confirm inactive | RGS7-Gao confirm inactive | RGS16-Gao single inactive | RGS4-Gao confirm inactive | RGS19-Gao single inactive
Cc1ccc(C(=O)COC(=O)c2cc(Cl)nc3ccccc23)cc1C	RGS8-Gao 157.6[activator] | RGS-Gao 129.9
CCCc1cc(=O)[nH]c(SCC(=O)Nc2ccc3c(c2)CCC3)n1	none
COc1ccc(S(=O)(=O)N2CCOCC2)cc1NC(=O)Cc1ccccc1Cl	none
Cc1cc2cc(C)c3nnc(SCC(=O)N4CCCc5ccccc54)n3c2cc1C	none
CC(=O)c1ccc(NC(=O)Nc2ccc(Br)cc2C)cc1	Avidin bead fluor 76, RGS16-Gao HTS 184[activator], RGS4-Gao reg 204[activator], RGS7-Gao 216[activator] | Biotin-avidin inactive | RGS8-Gao confirm inactive | RGS7-Gao confirm inactive | RGS16-Gao single inactive | RGS4-Gao confirm inactive | RGS19-Gao single inactive
CCOc1ccc2nc(NC(=O)Cn3[nH]c(=O)c4ccccc4c3=O)sc2c1	RGS7-Gao inconclusive (no result: GSH bead fluor)
Cc1ccc(C)c(C(=O)COC(=O)c2cc(Cl)nc3ccccc23)c1	none

Compound activity: PubChem BioAssay, NMMLSC
